Most compounds without a hit are left out; they make up all but 2.1% or so of the library.
ADAM17 inh – ADAM17 inhibitors, primary screen, biochemical, QFRET | Disintegrin and metalloproteinase domain-containing protein 17 (Homo sapiens), P78536 | recombinant ADAM17, EDANS/DABCYL FRET peptide cleavage | AID 720648, 2013 | hit rate 0.83% among 370,000 | inhibition, % at 6.95 µM;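 active = inhibition above the mean of compounds lying between control limits plus 3 SD, set per campaign, cut at about 8.5% in these data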
PLC-beta3 inh – human PLC-beta3 inhibitors, primary screen, biochemical, fluorescence | Purified PLC-beta3, fluorogenic substrate | inhibition, % at 12.2 µM | hit rate 0.18% among 370,000 | AID 720704, 2013
PLC-gamma1 inh – PLC-gamma1 enzyme inhibitors, primary screen, biochemical, fluorescence, purified enzyme; 1-phosphatidylinositol 4,5-bisphosphate phosphodiesterase gamma-1 (Homo sapiens), P19174; fluorogenic substrate; inhibition, % at 12.2 µM; hit rate 0.84% among 370,000; in the data active = inhibition above about 9.5%
Rce1 inhib – yeast Rce1p protease inhibitors, primary screen, biochemical, fluorescence, cell-free homogeneous. calls only. CAAX prenyl protease 2 (Saccharomyces cerevisiae (strain ATCC 204508 / S288c)), Q03530. hit rate 0.27% among 290,000. yeast membranes, quenched prenylated peptide cleavage fluorescence;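 active = fall in fluorescence gain of 50% or more versus controls, with final raw signal at or below 3038400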
ADAM10 inh – human ADAM10 inhibitors, primary screen, biochemical, QFRET, HTS | Disintegrin and metalloproteinase domain-containing protein 10 (Homo sapiens), O14672 | hit rate 0.62% among 370,000 | inhibition, % at 7 µM | recombinant ADAM10, EDANS/DABCYL FRET peptide cleavage, 3 h;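 active = inhibition above a per-campaign cutoff equal to the mean of compounds falling between control-based bounds plus 3 SD, cut at about 20% in these data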
PLCgamma1 ctr – PLC-gamma1 enzyme inhibitors, counter-screen for PLC-beta3 inhibitor project, biochemical, fluorescence. hit rate 3.1% among 3,300. shares compounds with PLC-gamma1 inh. inhibition, % at 12.3 µM. AID 743258, 2014. purified PLC-gamma1, fluorogenic substrate; in the data active = inhibition above about 9.5%
PLCbeta3 conf – PLC-beta3 inhibitor confirmation, biochemical, fluorescence, purified enzyme. inhibition, % at 12.3 µM. fluorogenic substrate fluorescence. hit rate 1% among 3,300. shares compounds with PLC-gamma1 inh
Large screens that a line does not name were inactive (follow-up assays come after a bar, where shown). Rule as the data show it, unless noted: active = inhibition above about 11%; inactive = the rest.

COc1cc(/C=N/NC(=O)c2cc[n+]([O-])cc2)ccc1O	PLC-gamma1 inh 17 | PLCgamma1 ctr inactive | PLCbeta3 conf inactive
Cc1c(S(=O)(=O)N2CCOCC2)c(=O)n(C)c(=O)n1C	none
Cc1cc2n(n1)SC(Nc1ccc(F)cc1)N2 (stereo unspecified)	PLC-gamma1 inh 10 | PLCgamma1 ctr inactive | PLCbeta3 conf inactive
CCOC(=O)c1cc(=O)c2c([N+](=O)[O-])ccc(OC)c2o1	PLC-gamma1 inh 9.6 | PLCgamma1 ctr inactive | PLCbeta3 conf inactive
CC(=O)CCC(=O)OCC(=O)Nc1ccc(SC(F)F)cc1	none
CCC(=O)c1ccc(OCC(O)CN2CCN(S(=O)(=O)N3CCCCC3)CC2)cc1 (stereo unspecified)	PLC-gamma1 inh 9.6 | PLCgamma1 ctr inactive | PLCbeta3 conf inactive
COc1ccc(OCC(=O)NCCC2=CCCCC2)c([N+](=O)[O-])c1	PLC-gamma1 inh 10.1 | PLCgamma1 ctr inactive | PLCbeta3 conf inactive
COC(=O)[C@]12C[C@H](CC(=O)NCc3ccc(C)o3)C(=O)N(CCC3=CCCCC3)C1=C[C@H](C(C)C)O[C@@H]2C1CC1	none (no result: Rce1 inhib)
Cc1cc(C)c(C#N)c(SCSCc2ccccc2)n1	none
CCOC(=O)C(C(=O)OCC)C(=O)c1cccc2ccc3ccccc3c12	none (no result: Rce1 inhib)
CS(=O)(=O)n1nc(OC(=O)c2cccs2)cc1N	PLC-gamma1 inh 12.5 | PLCgamma1 ctr inactive | PLCbeta3 conf inactive
COC(=O)c1cc2c(c3c4cc(F)ccc4n(S(=O)(=O)c4cccc(C)c4)c13)C(=O)N(Cc1ccco1)C2	none (no result: Rce1 inhib)
CC1CCN(CC(=O)N2c3ccccc3CC2C)CC1 (stereo unspecified)	none
Cc1ccc(NC(=O)C2=CC(c3cccs3)=NS(=O)(=O)N2C)cc1	none
CCN(CC)c1ccc(C(=O)NNC(=O)CNC(=O)c2ccco2)cc1	none (no result: Rce1 inhib)
O=S(=O)(c1ccc(Cl)cc1)c1cnc2ccccc2n1	PLC-gamma1 inh 9.6 | PLCgamma1 ctr 12 | PLCbeta3 conf inactive
COCC(C)N1CCC(n2nccc2NC(=O)CCCc2ccccc2)CC1 (stereo unspecified)	none
O=C(CSCC(=O)N1CCOCC1)Nc1ccccc1	PLC-gamma1 inh 11 | PLCgamma1 ctr inactive | PLCbeta3 conf inactive
Cc1cc(OC(C)C(=O)N2C[C@H]3C[C@@H](C2)c2cccc(=O)n2C3)c2c(C)c(C)c(=O)oc2c1 (stereo partly specified)	none
CCC1Oc2ccccc2N(CC(=O)N2CCCC2)C1=O (stereo unspecified)	PLC-gamma1 inh 9.7 (no result: Rce1 inhib) | PLCgamma1 ctr inactive | PLCbeta3 conf inactive
COC(=O)C[C@H]1C=C[C@@H](C(C(=O)OC)C(=O)OC)CN1C(C)=O	PLC-gamma1 inh 31 (no result: Rce1 inhib) | PLCgamma1 ctr inactive | PLCbeta3 conf inactive
O=C(CN(c1ccccc1Cl)S(=O)(=O)c1ccccc1)NC1CC2CCC1C2 (stereo unspecified)	PLC-beta3 inh 14 (no result: Rce1 inhib) | PLCgamma1 ctr inactive | PLCbeta3 conf inactive
CN(C)S(=O)(=O)N1CCC(Oc2cccc(C(=O)NCCC3=CCCCC3)c2)CC1	PLC-gamma1 inh 10.8 | PLCgamma1 ctr inactive | PLCbeta3 conf inactive
COC(=O)c1ccc(NC(=O)COC(=O)CCC2CCCC2)cc1	none (no result: Rce1 inhib)
O=C(O)c1cccc(NC(=S)NC(NC(=O)c2cccc([N+](=O)[O-])c2)C(Cl)(Cl)Cl)c1 (stereo unspecified)	PLC-gamma1 inh 11 | PLCgamma1 ctr inactive | PLCbeta3 conf inactive
OC(c1ccccc1)(c1ccccc1)C1CCN(CCCOc2cccc(Cl)c2)CC1	none (no result: Rce1 inhib)
CCN(CC)CCc1nc(-c2ccccc2)no1	PLC-gamma1 inh 11 (no result: Rce1 inhib) | PLCgamma1 ctr inactive | PLCbeta3 conf inactive
O=C(OCc1ccccc1Cl)c1cccnc1Cl	PLC-gamma1 inh 13.9 | PLCgamma1 ctr inactive | PLCbeta3 conf inactive
N#CC1(NC(=O)CN2C(=O)NC3(CCCCCC3)C2=O)CCCCC1	none (no result: Rce1 inhib)
